In PubChem BioAssay AID1159580 (chemical genetic matrix, 2015):
Several values for one entry are separate records, joined by “and”; a condition that tells them apart may be missing. Equal values may be shown once. The campaign covered roughly 5,500 compounds. About 2,000 (36%) were called active. About 18% were inconclusive and are not listed. The list shows a part of the results. Values without a mark were called inactive. Rule as the data show it: active = normalized growth mostly below about 0.91 (no sharp cut-off); inconclusive = no clear call, values can overlap the other calls; inactive = mostly above about 0.92.

Assay: chemical genetic growth profiling, strain panel (AID 1159580);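 also: tested at 20 µM; growth read once vehicle control cultures reached saturation at 30 °C; 1 = growth at the plate median or of vehicle wells; lower values mean less growth of the strain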
Conditions: S. cerevisiae deletion strains, growth OD

Which normalized growth (locus YAL013W, strain DEP1, stronger effect = lower value) does the source give for `O=C(O)CCCCC1CCSS1` (configuration not stated) here?
The normalized growth was 0.97.

And the normalized growth (locus YAL021C, strain ccr4, stronger effect = lower value)?
Its normalized growth is 1.

What about the normalized growth (locus YAL026C, strain drs2, stronger effect = lower value) of the same molecule?
Its normalized growth is 0.94.

What about the normalized growth (locus YAL030W, strain snc1, stronger effect = lower value) of the same molecule?
Its normalized growth is 0.974.

And the normalized growth (locus YBL061C, strain skt5, stronger effect = lower value)?
The normalized growth was 0.979.

What about the normalized growth (locus YBR009C, strain hhf1, stronger effect = lower value) of the same molecule?
The normalized growth was 0.933.

And the normalized growth (locus YBR021W, strain FUR4, stronger effect = lower value)?
The normalized growth was 0.987.

What about the normalized growth (locus YBR023C, strain chs3, stronger effect = lower value) of the same molecule?
The normalized growth was 0.977.

What about the normalized growth (locus YBR171W, strain sec66, stronger effect = lower value) of the same molecule?
The normalized growth was 0.934.

And the normalized growth (locus YBR229C, strain ROT2, stronger effect = lower value)?
The normalized growth was 0.953.

What about the normalized growth (locus YBR231C, strain swc5, stronger effect = lower value) of the same molecule?
The normalized growth was 0.979.

What about the normalized growth (locus YBR279W, strain paf1, stronger effect = lower value) of the same molecule?
The normalized growth was 0.978.

And the normalized growth (locus YCL011C, strain gbp2, stronger effect = lower value)?
Its normalized growth is 0.959.

What about the normalized growth (locus YCL016C, strain dcc1, stronger effect = lower value) of the same molecule?
The normalized growth was 0.983.

And the normalized growth (locus YCL029C, strain bik1, stronger effect = lower value)?
Its normalized growth is 0.993.

And the normalized growth (locus YCL061C, strain MRC1, stronger effect = lower value)?
Its normalized growth is 0.956.

And the normalized growth (locus YCL069W, strain vba3, stronger effect = lower value)?
Its normalized growth is 0.973.

And the normalized growth (locus YCR088W, strain abp1, stronger effect = lower value)?
The normalized growth was 0.978.

And the normalized growth (locus YDL005C, strain med2, stronger effect = lower value)?
Its normalized growth is 1.02.

And the normalized growth (locus YDL035C, strain GPR1, stronger effect = lower value)?
Its normalized growth is 0.98.

And the normalized growth (locus YDL040C, strain nat1, stronger effect = lower value)?
The normalized growth was 0.976.

And the normalized growth (locus YDL074C, strain BRE1, stronger effect = lower value)?
Its normalized growth is 0.99.

And the normalized growth (locus YDL101C, strain DUN1, stronger effect = lower value)?
Its normalized growth is 0.978.

And the normalized growth (locus YDL134C, strain PPH21, stronger effect = lower value)?
Its normalized growth is 0.974.

What about the normalized growth (locus YDL185W, strain tfp1, stronger effect = lower value) of the same molecule?
The normalized growth was 0.942.

What about the normalized growth (locus YDL192W, strain arf1, stronger effect = lower value) of the same molecule?
The normalized growth was 0.979.

What about the normalized growth (locus YDR001C, strain nth1, stronger effect = lower value) of the same molecule?
The normalized growth was 0.971.

And the normalized growth (locus YDR069C, strain doa4, stronger effect = lower value)?
Its normalized growth is 0.982.

And the normalized growth (locus YDR101C, strain arx1, stronger effect = lower value)?
The normalized growth was 0.996.

And the normalized growth (locus YDR137W, strain rgp1, stronger effect = lower value)?
Its normalized growth is 0.883.

And the normalized growth (locus YDR150W, strain NUM1, stronger effect = lower value)?
The normalized growth was 0.958.

What about the normalized growth (locus YDR159W, strain sac3, stronger effect = lower value) of the same molecule?
The normalized growth was 0.984.

And the normalized growth (locus YDR162C, strain NBP2, stronger effect = lower value)?
Its normalized growth is 0.938.

What about the normalized growth (locus YDR195W, strain ref2) of the same molecule?
Its normalized growth is 0.994.

And the normalized growth (locus YDR297W, strain sur2, stronger effect = lower value)?
The normalized growth was 0.975.

And the normalized growth (locus YDR318W, strain mcm21, stronger effect = lower value)?
The normalized growth was 0.992.

And the normalized growth (locus YDR334W, strain swr1, stronger effect = lower value)?
The normalized growth was 0.978.

What about the normalized growth (locus YDR335W, strain msn5, stronger effect = lower value) of the same molecule?
Its normalized growth is 0.97.

What about the normalized growth (locus YDR388W, stronger effect = lower value) of the same molecule?
The normalized growth was 0.985.

What about the normalized growth (locus YDR392W, strain spt3, stronger effect = lower value) of the same molecule?
Its normalized growth is 0.888.

And the normalized growth (locus YDR502C, strain sam2, stronger effect = lower value)?
The normalized growth was 0.975.

And the normalized growth (locus YEL003W, strain gim4, stronger effect = lower value)?
The normalized growth was 0.961.

And the normalized growth (locus YEL037C, strain rad23, stronger effect = lower value)?
The normalized growth was 0.976.

And the normalized growth (locus YEL061C, strain CIN8 (second series), stronger effect = lower value)?
The normalized growth was 0.968.

And the normalized growth (locus YEL061C, strain CIN8, stronger effect = lower value)?
The normalized growth was 0.975.

What about the normalized growth (locus YER015W, strain faa2, stronger effect = lower value) of the same molecule?
Its normalized growth is 0.985.

And the normalized growth (locus YER016W, strain bim1, stronger effect = lower value)?
The normalized growth was 0.983.

And the normalized growth (locus YER110C, stronger effect = lower value)?
The normalized growth was 0.961.

What about the normalized growth (locus YER111C, strain swi4, stronger effect = lower value) of the same molecule?
Its normalized growth is 0.963.

And the normalized growth (locus YER155C, strain BEM2 (second series), stronger effect = lower value)?
Its normalized growth is 0.922.

What about the normalized growth (locus YER155C, strain BEM2, stronger effect = lower value) of the same molecule?
Its normalized growth is 0.989.

What about the normalized growth (locus YER167W, strain BCK2, stronger effect = lower value) of the same molecule?
Its normalized growth is 0.981.

And the normalized growth (locus YFR010W, strain ubp6, stronger effect = lower value)?
Its normalized growth is 0.962.

What about the normalized growth (locus YGL078C, strain dbp3, stronger effect = lower value) of the same molecule?
The normalized growth was 0.981.

What about the normalized growth (locus YGL086W, strain mad1, stronger effect = lower value) of the same molecule?
Its normalized growth is 0.97.

What about the normalized growth (locus YGL167C, strain pmr1, stronger effect = lower value) of the same molecule?
Its normalized growth is 0.95.

What about the normalized growth (locus YGL173C, strain kem1, stronger effect = lower value) of the same molecule?
The normalized growth was 0.973.

And the normalized growth (locus YGL227W, strain vid30, stronger effect = lower value)?
Its normalized growth is 0.965.

What about the normalized growth (locus YGL240W, strain doc1, stronger effect = lower value) of the same molecule?
Its normalized growth is 0.956.

What about the normalized growth (locus YGL248W, strain PDE1, stronger effect = lower value) of the same molecule?
The normalized growth was 0.981.

What about the normalized growth (locus YGL253W, strain hxk2, stronger effect = lower value) of the same molecule?
The normalized growth was 0.992.

What about the normalized growth (locus YGR078C, strain PAC10, stronger effect = lower value) of the same molecule?
The normalized growth was 0.999.

What about the normalized growth (locus YGR135W, strain pre9, stronger effect = lower value) of the same molecule?
The normalized growth was 0.982.

What about the normalized growth (locus YGR229C, strain SMI1, stronger effect = lower value) of the same molecule?
The normalized growth was 1.01.

What about the normalized growth (locus YGR252W, strain gcn5, stronger effect = lower value) of the same molecule?
Its normalized growth is 0.873.

What about the normalized growth (locus YHR013C, strain ard1, stronger effect = lower value) of the same molecule?
The normalized growth was 0.935.

What about the normalized growth (locus YHR027C, strain rpn1, stronger effect = lower value) of the same molecule?
The normalized growth was 0.987.

And the normalized growth (locus YHR030C, strain SLT2, stronger effect = lower value)?
Its normalized growth is 0.98 and 0.943.

What about the normalized growth (locus YHR079C, strain IRE1 (second series), stronger effect = lower value) of the same molecule?
Its normalized growth is 0.984.

What about the normalized growth (locus YHR079C, strain IRE1, stronger effect = lower value) of the same molecule?
Its normalized growth is 0.383 (active).

What about the normalized growth (locus YHR094C, strain hxt1, stronger effect = lower value) of the same molecule?
Its normalized growth is 0.981.

And the normalized growth (locus YHR129C, strain ARP1, stronger effect = lower value)?
Its normalized growth is 0.997.

And the normalized growth (locus YHR142W, strain chs7, stronger effect = lower value)?
Its normalized growth is 1.02.

And the normalized growth (locus YHR200W, strain rpn10, stronger effect = lower value)?
Its normalized growth is 0.991.

And the normalized growth (locus YIL066C, strain RNR3, stronger effect = lower value)?
The normalized growth was 0.985.

And the normalized growth (locus YIL073C, strain SPO22, stronger effect = lower value)?
The normalized growth was 0.978.

And the normalized growth (locus YIL125W, strain kgd1, stronger effect = lower value)?
The normalized growth was 0.99.

And the normalized growth (locus YIR030C, strain dcg1, stronger effect = lower value)?
Its normalized growth is 0.978.

What about the normalized growth (locus YJL092W, strain hpr5, stronger effect = lower value) of the same molecule?
Its normalized growth is 0.972.

And the normalized growth (locus YJL095W, strain BCK1 (second series), stronger effect = lower value)?
The normalized growth was 0.975.

And the normalized growth (locus YJL095W, strain BCK1, stronger effect = lower value)?
The normalized growth was 1.03 and 0.902.

And the normalized growth (locus YJL115W, strain asf1, stronger effect = lower value)?
Its normalized growth is 0.978.

And the normalized growth (locus YJL129C, strain trk1, stronger effect = lower value)?
Its normalized growth is 0.91.

What about the normalized growth (locus YJL134W, strain LCB3, stronger effect = lower value) of the same molecule?
Its normalized growth is 0.977.

And the normalized growth (locus YJL154C, strain vps35, stronger effect = lower value)?
Its normalized growth is 0.975.

And the normalized growth (locus YJL164C, strain tpk1, stronger effect = lower value)?
The normalized growth was 0.967.

And the normalized growth (locus YJL166W, strain qcr8, stronger effect = lower value)?
Its normalized growth is 0.976.

And the normalized growth (locus YJL168C, strain set2, stronger effect = lower value)?
Its normalized growth is 0.992.

What about the normalized growth (locus YJL187C, strain SWE1 (second series), stronger effect = lower value) of the same molecule?
The normalized growth was 0.992.

And the normalized growth (locus YJL187C, strain SWE1, stronger effect = lower value)?
The normalized growth was 0.973.

And the normalized growth (locus YJR043C, strain POL32, stronger effect = lower value)?
Its normalized growth is 1.01.

What about the normalized growth (locus YJR066W, strain TOR1, stronger effect = lower value) of the same molecule?
The normalized growth was 0.812 (active).
